CYP2C19 inhib: blockers of cytochrome P450 2C19 activity – biochemical, luminescence, ADME assay, primary screen; P33261; CYP2C19 Supersomes, luciferin-H EGE luminescence, 30 min; inhibition, % at 5 µM; hit rate 21% among 96,000;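 active means CYP2C19 inhibition above a set limit at 5 µM in the primary screen, cut at about 50% in these data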
CYP2C19 activ: human CYP2C19 activators, primary screen, biochemical, luminescence. 96,000 tested, under 10 active. activation factor at 5 µM. recombinant CYP2C19, luciferin-H EGE luminescence; hits give high values; 0 = fully inhibited enzyme, 1 = untreated enzyme. AID 1025, 2008;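 active means activation factor of at least 2 at 5 µM in the primary screen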
Mac1 fbg inh: inhibitors of CD11b/CD18 adhesion to fibrinogen, primary screen, K562 cells, luminescence | Integrin beta-2 (Homo sapiens) + Integrin alpha-M (Homo sapiens), P05107+P11215 | ATPlite luminescence; Mn2+ added to activate the integrin | inhibition, % at 10 µM | hit rate 0.54% among 93,000;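 active means primary inhibition of 50% or more at 10 µM, then 40% or more on retest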
Target sequence (P05107 whole entry, looked up, other chains not shown): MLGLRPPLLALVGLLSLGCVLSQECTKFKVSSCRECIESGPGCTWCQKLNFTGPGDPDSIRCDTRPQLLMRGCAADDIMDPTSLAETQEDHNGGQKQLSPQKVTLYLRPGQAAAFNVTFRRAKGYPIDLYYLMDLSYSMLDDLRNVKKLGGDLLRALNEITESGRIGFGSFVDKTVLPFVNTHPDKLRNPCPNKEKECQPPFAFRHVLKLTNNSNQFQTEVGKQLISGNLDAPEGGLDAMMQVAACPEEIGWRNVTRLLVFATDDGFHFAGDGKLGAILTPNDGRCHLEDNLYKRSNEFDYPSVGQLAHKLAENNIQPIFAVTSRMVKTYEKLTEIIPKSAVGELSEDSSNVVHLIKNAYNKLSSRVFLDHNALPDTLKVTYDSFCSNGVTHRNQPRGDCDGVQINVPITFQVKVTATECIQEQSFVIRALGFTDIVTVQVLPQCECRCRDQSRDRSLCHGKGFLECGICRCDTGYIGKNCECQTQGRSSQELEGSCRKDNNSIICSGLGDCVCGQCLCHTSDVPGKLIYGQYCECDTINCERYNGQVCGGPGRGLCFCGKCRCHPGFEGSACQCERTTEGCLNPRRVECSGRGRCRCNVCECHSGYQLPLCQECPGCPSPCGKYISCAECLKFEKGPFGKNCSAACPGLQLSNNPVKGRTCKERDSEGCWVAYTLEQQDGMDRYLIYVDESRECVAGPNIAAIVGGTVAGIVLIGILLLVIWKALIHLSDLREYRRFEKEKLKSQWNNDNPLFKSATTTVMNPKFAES
CYP2C9 inh: blockers of cytochrome P450 2C9 activity – biochemical, luminescence, ADME assay, primary screen; AID 777, 2007; hit rate 20% among 96,000; CYP2C9 Supersomes, luciferin-H conversion; inhibition, % at 5 µM; P11712;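 active means blocking of liver enzyme CYP2C9 beyond about 50% at 5 µM, limit read from the data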
Mac1 fbg enh: enhancers of CD11b/CD18 adhesion to fibrinogen, primary screen, K562 cells, luminescence; Integrin beta-2 (Homo sapiens) + Integrin alpha-M (Homo sapiens), P05107+P11215; ATPlite luminescence; activation, % at 10 µM; hit rate 0.07% among 93,000;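 active means 10 µM primary screen giving 50% or more activity, confirmed by 40% or more on retest at that dose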
CYP2C9 act: human CYP2C9 activators, primary screen, biochemical, luminescence; recombinant CYP2C9, luciferin-H conversion; hits give high values; factor 1 = untreated enzyme, 0 = blocked; activation factor at 5 µM; hit rate 1.4% among 96,000; AID 1024, 2008;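 active means activation factor of 2 or more for CYP2C9 at a 5 µM dose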
Each line names hits and unclear results; the compound was inactive in the other large screens. Rows were chosen to be rich in hits. Some 28% of all compounds tested hit in one or more screens of this group.

CC(SCc1ccccc1)C(=O)N/N=C/c1ccc2c(c1)OCO2 (stereo unspecified)	CYP2C19 inhib 80, CYP2C9 inh 92
CN1CCN(C(=O)c2ccccc2-c2nc(-c3ccc(Cl)cc3)no2)CC1	CYP2C9 inh 56
COC(=O)c1sc(NC(=O)COc2ccccc2)nc1C	CYP2C19 inhib 71, CYP2C9 inh 94
CC(C)(C)c1csc(NC(=O)Cn2cnc3ccccc3c2=O)n1	none
Cc1nc(SCC(=O)N2CCN(c3ccccc3)CC2)c2oc3ccccc3c2n1	CYP2C9 inh 56.2
CC(=O)c1ccc(NC2c3ncccc3C(=O)N2Cc2ccc(F)cc2)cc1 (stereo unspecified)	CYP2C19 inhib 76 (no result: Mac1 fbg inh, Mac1 fbg enh)
COC(=O)CN(c1cc(OC)ccc1OC)S(=O)(=O)c1ccc(OC)c(OC)c1	CYP2C19 inhib 95, CYP2C9 inh 63
O=C(Cn1c(=O)oc2cc(S(=O)(=O)N3CCc4ccccc43)ccc21)NC1CCCC1	CYP2C9 inh 64
Cc1c(C(=O)Nc2ccc(OCc3ccccc3)cc2)cccc1[N+](=O)[O-]	none
COc1cc(OC)c(NC(=O)c2ccco2)cc1Cl	none
c1ccc(CCNc2nc3ccccc3s2)cc1	CYP2C19 inhib 97, CYP2C9 inh 82
Cc1cc(C)c2nc(Cl)c(CN(Cc3ccco3)C(=O)Nc3ccccc3C)cc2c1	CYP2C9 inh 75.4
Cc1cc(NC(c2cccnc2)c2ccc3cccnc3c2O)no1 (stereo unspecified)	none
Cc1ccc(C)c(NS(=O)(=O)c2cc(C(=O)NCc3ccccn3)ccc2Cl)c1	none (no result: Mac1 fbg inh, Mac1 fbg enh)
O=C(NCCCN1CCOCC1)c1cc(-c2ccc3c(c2)OCO3)nc2ccccc12	CYP2C9 inh 54
O=C(O)c1ccc(NC(CSCc2ccc(F)cc2)C(=O)O)c([N+](=O)[O-])c1 (stereo unspecified)	CYP2C9 inh 90.4
CCC1CCCCN1C(=S)Nc1ccc(OC(F)F)cc1 (stereo unspecified)	none (no result: CYP2C19 inhib, CYP2C19 activ, CYP2C9 inh, CYP2C9 act)
CC(C)CC(=O)Nc1cccc(C(=O)Nc2ccccc2C(=O)O)c1	CYP2C9 inh 74
Cc1cccc(NC(=O)N2CCC(NC(=O)c3ccccc3C)CC2)c1	none
COC(=O)c1cn(NC(=O)c2ccc3c(c2)OCO3)c(=O)c2ccccc12	none
CCOC(=O)C1CCN(C(=O)c2cccnc2)CC1	none
Cc1ccccc1SCc1noc(C(=O)NC(C)C)c1C(=O)O	none (no result: Mac1 fbg inh, Mac1 fbg enh)
Cc1c(NC(=O)c2ccc(N3CCCC3)c([N+](=O)[O-])c2)cccc1-c1nc2ccccc2s1	CYP2C9 inh 56
CC(C)Oc1ccc(C(=O)Nc2nnc(SCC(=O)N3CCOCC3)s2)cc1	none (no result: CYP2C19 inhib, CYP2C19 activ, CYP2C9 inh, CYP2C9 act)
CSc1cc(-c2ccccc2)n(Cc2c(Cl)cccc2Cl)c(=O)c1C#N	CYP2C9 inh 75
CCCn1c(SCC(=O)Nc2sc(C)c(C)c2C#N)nnc1C(C)C	CYP2C19 inhib 75.3
Cc1cc(O)c(/C=N/Nc2cccc(Cl)c2)c(=O)o1	CYP2C19 inhib 58, CYP2C9 inh 71
COc1ccc2c(=O)c3c(=O)n(Cc4ccco4)c(-c4ccccc4)nc3oc2c1	CYP2C19 inhib 73, CYP2C9 inh 73
Cc1cc(C)n(CC(O)CN2c3ccccc3Sc3ccccc32)n1 (stereo unspecified)	CYP2C19 inhib 66.1
O=C(COc1ccccc1)NCc1cccs1	CYP2C19 inhib 58
O=C(/C=C/c1ccccc1)NC(NC(=S)Nc1ccc(Cl)cc1)C(Cl)(Cl)Cl (stereo unspecified)	CYP2C9 inh 70.4
c1ccc(CN2CCN(c3ncnc4nc[nH]c34)CC2)cc1	none
CC(C(=O)Nc1cccc([N+](=O)[O-])c1)n1nnc2ccccc21 (stereo unspecified)	CYP2C19 inhib 53, CYP2C9 inh 79 (no result: Mac1 fbg inh, Mac1 fbg enh)
COC(=O)c1cnn(-c2cc(Oc3cccc(C)c3)ncn2)c1N	CYP2C9 inh 69.9
Cc1sc2nc3n(c(=O)c2c1C)Cc1ccccc1-3	none
COCCNCCOCCOc1ccc(Cl)c(C)c1	none
O=C(O)c1ccc(NS(=O)(=O)/C=C/c2ccccc2)cc1O	CYP2C9 inh 55.0
Cc1ccc(CNc2nc3ccccc3s2)s1	CYP2C19 inhib 51
COc1ccccc1NC(=O)CSc1nnc(COc2ccc(Cl)cc2)n1Cc1ccco1	none
Cc1nnc(NC(=O)C2C3C=CC(O3)C2C(=O)O)s1 (stereo unspecified)	none
CCOC(=O)c1ccc(NC(=O)NC2CC3CCC(C2)N3Cc2nnnn2Cc2ccco2)cc1 (stereo unspecified)	none (no result: Mac1 fbg inh, Mac1 fbg enh)
c1ccc(-c2ccc(-c3nc(-c4ccccn4)no3)cc2)cc1	none
COc1cc(C)c(N(C(C)=O)c2ccccc2)c(C)c1	CYP2C19 inhib 61.3
CCCOc1ccc(C(C)=O)cc1CC(C(N)=O)C(N)=O	none
CCCCn1c(C)cc(C)c(S(=O)(=O)c2ccccc2C)c1=O	CYP2C19 inhib 53
COc1ccc(OC)c(NC(=O)c2ccc(NC(C)=O)cc2)c1	CYP2C9 act 2.6
Cc1sc2ncnc(SCC(=O)NCC(C)C)c2c1C	CYP2C9 inh 61
CCOC(=O)Cn1c(=O)oc2cc(S(=O)(=O)Nc3c(C)cc(C)cc3C)ccc21	none
O=C(COc1ncnc2c1cnn2-c1ccccc1)Nc1ccc(S(=O)(=O)N2CCCCC2)cc1	none (no result: CYP2C19 inhib, CYP2C19 activ, CYP2C9 inh, CYP2C9 act)
COc1ccc(S(=O)(=O)N(C)CC(=O)N2CCOCC2)cc1Cl	none
CS(C)(=O)=NS(=O)(=O)c1ccc(Cl)cc1	none
CCCC(c1nnnn1Cc1ccco1)N1CCN(C2CCCC2)CC1 (stereo unspecified)	none
Cc1nc(NCc2ccco2)c2oc3ccccc3c2n1	CYP2C19 inhib 77.0, CYP2C9 inh 62.9
CCOC(=O)CNC(=O)Nc1cc(C(C)(C)C)nn1-c1ccccc1	none
O=C(O)CCn1c(=O)c2ccccc2c2ccccc2c1=O	none
O=C(COC(=O)C1=Cc2ccccc2OC1)NC1CCCC1	none
COc1nc(N/N=C/c2cc3c(cc2Br)OCO3)nc(N2CCOCC2)n1	CYP2C9 inh 77.4
CC1(C)Cc2c(c(N3CCOCC3)nc3snc(Br)c23)CO1	CYP2C9 inh 67.2
O=C(CSc1nc2ccccc2c(=O)n1CCCC(=O)N1CCCC1)NCc1ccco1	CYP2C19 inhib 65 (no result: Mac1 fbg inh, Mac1 fbg enh)
COCCOC(=O)C1=C(C)NC(=O)NC1c1c(F)cccc1Cl (stereo unspecified)	none
COCCn1nnnc1C(c1cc2cc(OC)ccc2[nH]c1=O)N1CCC(Cc2ccccc2)CC1 (stereo unspecified)	none (no result: Mac1 fbg inh)
O=c1[nH][nH]c(C(F)(F)F)c1C=NCc1cccc(Cl)c1	CYP2C19 inhib 68.2
